According to PubChem BioAssay AID488969 (Vanderbilt High Throughput Screening Facility, 2010):
In all, about 110,000 compounds were measured (“z-score”: median about -0.1, highest 2% from about 2 on). The sample as a whole holds a higher share of the highest values than the screen did. Active and inactive are the calls of the source.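 Rule for the calls: active = z-score in the third read window above 3 or below -3; inactive = the rest.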

Molecular target: Metabotropic glutamate receptor 8 (Rattus norvegicus) (UniProt P70579)
Sequence (P70579 whole entry, looked up): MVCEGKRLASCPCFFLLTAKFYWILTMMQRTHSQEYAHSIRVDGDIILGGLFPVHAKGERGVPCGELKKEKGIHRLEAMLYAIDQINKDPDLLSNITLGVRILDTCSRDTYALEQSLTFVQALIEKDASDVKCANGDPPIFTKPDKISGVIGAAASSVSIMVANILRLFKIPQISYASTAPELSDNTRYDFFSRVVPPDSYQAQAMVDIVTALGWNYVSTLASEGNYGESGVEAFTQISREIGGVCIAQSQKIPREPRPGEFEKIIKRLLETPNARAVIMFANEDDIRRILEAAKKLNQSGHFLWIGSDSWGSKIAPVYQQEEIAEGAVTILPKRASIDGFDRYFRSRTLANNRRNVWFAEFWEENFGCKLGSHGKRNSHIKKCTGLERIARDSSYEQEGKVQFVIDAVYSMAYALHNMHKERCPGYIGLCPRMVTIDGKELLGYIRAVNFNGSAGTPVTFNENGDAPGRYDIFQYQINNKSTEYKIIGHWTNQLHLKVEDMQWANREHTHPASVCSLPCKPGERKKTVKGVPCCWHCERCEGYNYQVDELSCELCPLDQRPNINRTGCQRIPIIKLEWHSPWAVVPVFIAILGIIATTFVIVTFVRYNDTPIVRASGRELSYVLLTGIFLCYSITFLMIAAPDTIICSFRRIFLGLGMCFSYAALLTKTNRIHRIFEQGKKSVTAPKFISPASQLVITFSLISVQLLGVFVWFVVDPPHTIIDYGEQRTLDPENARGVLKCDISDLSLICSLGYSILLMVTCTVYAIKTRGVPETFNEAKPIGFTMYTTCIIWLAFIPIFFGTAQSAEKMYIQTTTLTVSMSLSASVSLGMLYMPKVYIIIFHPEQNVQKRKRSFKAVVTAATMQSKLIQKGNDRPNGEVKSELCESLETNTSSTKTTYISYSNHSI
Assay: mGluR8 Gi/Go-coupled signaling modulation – cell-based, rat, thallium flux, HTS, primary screen (AID 488969)
Details: HEK293 rat mGluR8, GIRK (G protein-gated inwardly rectifying potassium channel) thallium flux, FluoZin2; at 10 µM; stronger effect = higher value; submaximal glutamate (EC20) added with thallium

Structure (SMILES)	z-score
O=C1CC(c2ccncc2)c2cc3c(cc2N1)OCO3 (configuration not stated)	0.106
CCN(CC)CCN1C(=O)c2oc3ccccc3c(=O)c2C1c1ccccc1 (configuration not stated)	3.81 (active)
Cc1cc(NC(c2ccc(Cl)cc2)c2ccc3cccnc3c2O)no1 (configuration not stated)	1.61
COc1ccc(C2C(C(N)=O)=C(C)Nc3nc(-c4cccc(Cl)c4)nn32)cc1OC (configuration not stated)	4.01 (active)
Cc1cc(C)n(-c2nc(NCCC(C)C)c3c4c(sc3n2)COC(C)(C)C4)n1	-0.867
CC1(C)CC(=O)CC(=Nc2ccc(C(=O)O)cc2)C1	2.15
CCC(CC)C(=O)Nc1ccc(Nc2ccccc2)cc1	-0.165
Cc1cccc(-c2nnc(SCC(=O)N3c4ccccc4CCc4ccccc43)n2C)c1	-0.366
Cc1ccccc1OCC(=O)NC(=S)Nc1ccc2c3c(cccc13)CC2	0.22
COc1ccccc1NC(=O)CSc1nc(O)c(Cc2ccccc2)c(=O)[nH]1	0.381
O=C(Cc1ccccc1)NC(NC(=S)Nc1cc(Cl)ccc1Cl)C(Cl)(Cl)Cl (configuration not stated)	-0.195
COc1cc(CNCC(O)c2ccccc2)ccc1OCc1ccc(Cl)nc1 (configuration not stated)	1.26
Cc1ccc(OCCCN(C)C)c(Br)c1	1.17
CC(=C1C(=O)c2ccccc2C1=O)N1CCN(C/C=C/c2ccccc2)CC1	2.04
OCCN(Cc1ccccc1)CC1CCCCC1	0.614
CCOC(=O)CSc1n[nH]c(NC(=O)c2cccc(C)c2)n1	2.67
Cc1ccccc1C(=O)Nc1nc(=S)ss1	2.56
CC1CN(C(=O)/C=C/c2cccc([N+](=O)[O-])c2)CC(C)O1 (configuration not stated)	-0.164
CCN(c1c(C)n(C)n(-c2ccccc2)c1=O)S(C)(=O)=O	0.17
CCOc1ccc(N(CC(=O)NCC2CCCO2)C(=O)CCC(=O)Nc2ccccn2)cc1 (configuration not stated)	-1.08
CC(NC(=O)Nc1nnc(C(F)(F)F)s1)N1C(=O)C2C3C=CC(C3)C2C1=O (configuration not stated)	0.0447
CC(C)CNC(=S)NNC(=O)c1csc2c1CCCC2	-0.116
NS(=O)(=O)c1ccc2nc(NC(=O)C3CCCO3)sc2c1 (configuration not stated)	2.74

Structure (SMILES)	z-score
c1ccc(CSc2ncnc3c2cnn3Cc2ccccc2)cc1	-0.473
Cc1nnc2sc(SCc3ccccc3)nn2c1=O	-0.0579
Cc1onc(-c2ccccc2)c1C(=O)Nc1ccc(N2CCOCC2)cc1	-0.074
Cc1cccc(C)c1OCCCN1CCCC1	0.0506
COc1cc(C(=O)Nc2ccc3c(c2)OCCO3)ccc1OC(C)C	2.41
Cc1cccc(-c2n[nH]c(=S)n2/N=C/c2ccc(C)o2)c1	0.433
Cc1oc(-c2ccccc2Cl)nc1CSCC(=O)NC1CCCC1	-0.0255
CC(=O)NC1(C(F)(F)F)C(=O)NC(C)=C1C#N (configuration not stated)	-1.29
O=c1c2c3c(sc2nc2n1CCCC2)CCCCC3	-0.277
COc1ccccc1-n1nnnc1SCC(=O)NC1CCCC1	-0.293
Cc1[nH]n(-c2ccccc2)c(=O)c1C=Nc1cnc2ccccc2c1	0.416
O=C(CN1CCOCC1)Nc1ccc(OCc2ccccc2)cc1	0.323
Cc1oc(-c2ccccc2)nc1CS(=O)CC(=O)O (configuration not stated)	2.52
CCc1cc2c(=O)c(Oc3ccccc3)c(C)oc2cc1O	0.432
CCN(CC)CCn1c(=S)[nH]c2ccccc2c1=O	-2.46
NNc1nc2c(F)cccc2s1	0.0402
Cc1cc(C)[n+]2n1C(=O)C(c1ccccc1)=C2[O-]	2.57
COc1ccc(/C=C/C(=O)NCc2c(C)nn(C)c2C)cc1COc1ccc(Br)cc1	-0.131
CSc1nc2ccc(NC(=O)c3nn(C(C)C)c(=O)c4ccccc34)cc2s1	-0.391
CCCCNC(=O)CSc1nc2ccc(N3CCOCC3)cc2c(=O)n1CCc1ccccc1	1.19
CC1=CC(=O)C=C(C)C1=NOS(=O)(=O)c1ccccc1	0.257
O=C(Nc1ncc2c(n1)-c1ccccc1CC2)c1ccccc1	-0.277
O=C(NCC1CCCO1)C(c1cccs1)N(C(=O)Cn1nnc(-c2cccs2)n1)C1CCCC1 (configuration not stated)	-0.378

Structure (SMILES)	z-score
CC1=CC(C)(C)n2c(O)c(N=NC(N)=S)c3cc(C)cc1c32	1.04
CCOc1ccc2c(c1)-c1c(ssc1=S)C(C)(C)N2C	-0.11
CCOc1ccc(C(=O)Nc2ccc3c(c2)OCCO3)cc1OC	-0.705
Cc1cccc(NC(=O)NC(C)CCc2ccccc2)c1 (configuration not stated)	4.17 (active)
COc1ccc(NC(=S)N2CCC(N(C)CCN3CCOCC3)CC2)cc1Cl	-0.269
CC(C)CCNC(=O)Cn1c(=O)oc2cc(S(=O)(=O)N3CCc4ccccc43)ccc21	-0.186
NC(=O)c1sc2nc(-c3ccco3)ccc2c1N	-0.321
O=C(CCc1ccccc1)NNC(=S)NC(=O)c1ccc(Cl)cc1	3.03 (active)
CCOc1ccc(NC(=O)Cn2nnc(-c3ccccc3F)n2)cc1	3.4 (active)
CCCOc1c(Br)cc(/C=N/O)cc1OC	-0.858
CN1C(=O)/C(=C/c2ccc3c(c2)OCO3)N=C1c1ccccc1	0.393
Cc1cccc(/C(N)=N/OC(=O)c2ccc(Cl)cc2Cl)c1	-0.137
Cc1cc(Cl)c(S(=O)(=O)N2CCCCCC2)cc1OCC(N)=O	1.66
CC(=O)c1cn(CC(=O)NCc2ccc3c(c2)OCO3)c2ccccc12	-0.0873
S=c1[nH]nc(-c2cc3ccccc3o2)n1Cc1ccccc1	2.66
Cc1c(C(=S)Nc2ccccc2)cnn1-c1ccccc1	-0.398
CCOc1nc(C)ccc1-c1noc(-c2ccncc2)n1	0.775
CCOc1cccc(C(=O)Nc2ccc3oc(Cc4ccc(Cl)cc4)nc3c2)c1	-0.351
CCNC(=S)N/N=C/c1cccc(C)c1	0.00977
CCOCC(=O)Nc1nnc(C2CCCCC2)s1	0.0573
O=C(Nc1ccc(N2CCOCC2)cc1)C1CC1	0.35
Cc1ccc(S(=O)(=O)Nc2ccc3c(c2)CCC3)cc1	-0.101
COC(=O)C(CC(C)C)NC(=O)c1ccc([N+](=O)[O-])c(C)c1 (configuration not stated)	2.9

Structure (SMILES)	z-score
Nc1nnc(Cc2ccccc2)s1	-0.122
Cn1cccc1Cc1nnc(SCC(=O)N2CCOCC2)n1-c1ccc(F)cc1	-0.171
Cc1onc(-c2c(F)cccc2Cl)c1C(=O)N1C=CC(C(F)(F)F)=NCC1	-0.013
COC(=O)c1ccc(/C=N/NC(=O)CC(=O)NCC(C)C)cc1	-0.0626
COc1cc(Cl)c(C)cc1NC(=O)CSC	0.0277
COc1cc(/C=C2\SC(c3ccc(C)cc3)=NC2=O)ccc1O	-0.769
COc1cc(/C=C2/SC(N)=NC2=O)ccc1Oc1ccc([N+](=O)[O-])cc1[N+](=O)[O-]	-0.644
COCc1c(C(=O)N2CCN(c3ccc(C(F)(F)F)cn3)CC2)oc2ccccc12	-0.0186
CNc1cccc2c1C(=O)c1ccccc1C2=O	-0.102
c1cncc(-c2nc3ccccc3[nH]2)c1	-0.186
COC(=O)c1ccccc1NC(=O)C1CC(c2ccccc2O)=NO1 (configuration not stated)	2.57
Cc1nnc(SCc2nc(N)nc(Nc3ccccc3)n2)s1	-0.209
CCC(c1nnnn1CCOC)N(Cc1cc2c(C)cc(C)cc2[nH]c1=O)CC1CCCO1 (configuration not stated)	-0.203
CCCOC(=O)c1ccc(OCC(O)CN2C(=O)NC(C)(C)C2=O)cc1 (configuration not stated)	0.307
Cc1onc(-c2ccccc2)c1C(=O)Nc1sc2c(c1C#N)CCC(C)C2 (configuration not stated)	0.289
CC(C)(C)Cc1nc(-c2ccc(Cl)cc2)no1	0.892
COC(=O)CCc1c(C)c(C#N)c2nc3ccccc3n2c1N1CCCC1	-0.478
CCOn1c(=O)c(-c2ccc(Cl)cc2)[n+]([O-])c2ccccc21	0.119
CCCn1nnc(NC(=O)c2sc3ccccc3c2Cl)n1	0.0281
Cc1ccc(-c2nn(CCC#N)cc2C=C(C#N)C#N)cc1	0.287
Cc1ccc(C(=O)NC(=S)/C=C2\N(C)c3ccccc3C2(C)C)cc1	2.66
Cc1ccc(S(=O)(=O)N2CCC(C(=O)N3CCC(C(=O)NCC4CCCO4)CC3)CC2)cc1 (configuration not stated)	0.137
CCOc1ccc2nc(/N=C/c3c(C)[nH]n(-c4ccc(C)cc4)c3=O)sc2c1	10.6 (active)

Structure (SMILES)	z-score
O=C(COc1ccccc1)Nc1ccc([N+](=O)[O-])cc1	0.423
CC(=O)c1cnc(N(C)C)s1	0.141
Oc1oc(-c2ccccc2)nc1C=Nc1cccc2ccccc12	-0.00127
CCOC(=O)c1c(NC(=S)NC)sc2c1CC(C)(C)SC2	12.5 (active)
Cn1cc(C(=O)Nc2cccc(F)c2)cn1	0.0603
Clc1ccc(Cc2ccc(SCc3ccccc3)nn2)c(Cl)c1	3.48 (active)
CCC(=O)NCC(=O)OCC(=O)c1ccccc1	-0.0257
O=C(CSc1ncccn1)Nc1ccc(N2CCOCC2)cc1	-0.202
CN1CCN(Cc2cc(Cl)c3cccnc3c2OC(=O)c2cccs2)CC1	0.273
COCCN=c1scc(-c2cccs2)n1/N=C/c1ccc(O)c(O)c1O	2.93
c1ccc(-n2nnnc2-n2ccnc2)cc1	0.463
CCn1cc(C(=O)NC(=S)Nc2sc3c(c2C(=O)OC)CCCCCC3)cn1	-0.247
O=C(OCc1ccc([N+](=O)[O-])cc1)c1ccc(N2CCCC2)c([N+](=O)[O-])c1	0.344
COc1cc(CNc2ccc(CNc3ncn[nH]3)cc2)ccc1OCc1ccccc1	-0.026
CCOC(=O)c1c(NC(=S)Nc2ccccc2)sc2c1CCN(CCc1ccccc1)C2	0.012
Cn1c(=O)cc(SCC(=O)NCC2CCCO2)c2ccc(Cl)cc21 (configuration not stated)	0.0952
Cc1c(CCOC(=O)C2C3CC4CC(C3)CC2C4)sc[n+]1CC(=O)c1ccc(Br)cc1 (configuration not stated)	2.48
CC1CC2=C(CC1/C=N/NC(N)=S)C(C)(C)CCC2 (configuration not stated)	3.44 (active)
Cc1cc(N/C(=N\S(=O)(=O)c2ccc(F)cc2F)c2ccccc2)no1	0.0702
Cc1ccc(C(=O)N(Nc2nc3ccccc3s2)C(=O)c2ccc(C)cc2)cc1	0.0589
